What was measured:
Assay in all cases: PBM binding z-score (relative to random genomic background probes); higher = stronger binding; sequences stand for … in GC…GCGATTGACAGCGTAGAATGAAGG
[1] = system: FXR:RXRa (NR concentration 270 nM, RXRa partner concentration 90 nM)
In short: (§1)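 Ligand-free nuclear receptor dimers were bound for 1 h to custom Agilent 4×180K protein-binding microarrays. Detection used antibodies against each partner (one per run). Binding z-scores rest on regression-normalized fluorescence, with random background probes as the reference.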

[2] = system: LXRa:RXRa (NR concentration 270 nM, RXRa partner concentration 90 nM)
In short: as §1

[3] = system: LXRa homodimer (NR concentration 270 nM)
In short: as §1

[4] = system: LXRb:RXRa (NR concentration 270 nM, RXRa partner concentration 90 nM)
In short: as §1

[5] = system: LXRb homodimer (NR concentration 270 nM)
In short: as §1

[6] = system: PPARa:RXRa (NR concentration 270 nM, RXRa partner concentration 90 nM)
In short: as §1

[7] = system: PPARg:RXRa (NR concentration 180 nM, RXRa partner concentration 90 nM)
In short: as §1

[8] = system: PPARg:RXRa 270nM:90nM, anti-RXR (NR concentration 270 nM, RXRa partner concentration 90 nM)
In short: as §1

[9] = system: PPARg:RXRa 30nM:10nM, anti-RXR (NR concentration 30 nM, RXRa partner concentration 10 nM)
In short: as §1

[10] = system: PPARg:RXRa 90nM:30nM, anti-RXR (NR concentration 90 nM, RXRa partner concentration 30 nM)
In short: as §1

[11] = system: PPARg:RXRa DBDmut IVT, anti-RXR (DBD mutation: RXRa K156A/R161A, NR concentration 270 nM, RXRa partner concentration 90 nM)
In short: as §1

[12] = system: PPARg:RXRa IVT, anti-PPARg (NR concentration 270 nM, RXRa partner concentration 90 nM)
In short: as §1

[13] = system: PPARg DBDmut:RXRa IVT, anti-PPARg (DBD mutation: PPARg1 K132A/R137A, NR concentration 270 nM, RXRa partner concentration 90 nM)
In short: as §1

[14] = system: PPARg DBDmut IVT, anti-PPARg (DBD mutation: PPARg1 K132A/R137A, NR concentration 270 nM)
In short: as §1

[15] = system: PPARg homodimer (NR concentration 180 nM)
In short: as §1

[16] = system: PXR:RXRa (NR concentration 270 nM, RXRa partner concentration 90 nM)
In short: as §1

[17] = system: PXR homodimer (NR concentration 270 nM)
In short: as §1

[18] = system: RARa:RXR (NR concentration 270 nM, RXRa partner concentration 90 nM)
In short: as §1

[19] = system: RARa homodimer (NR concentration 270 nM)
In short: as §1

[20] = system: RARb:RXRa (NR concentration 270 nM, RXRa partner concentration 90 nM)
In short: as §1

Sequence	PBM binding z-score [1]	PBM binding z-score [2]	PBM binding z-score [3]	PBM binding z-score [4]	PBM binding z-score [5]	PBM binding z-score [6]	PBM binding z-score [7]	PBM binding z-score [8]	PBM binding z-score [9]	PBM binding z-score [10]	PBM binding z-score [11]	PBM binding z-score [12]	PBM binding z-score [13]	PBM binding z-score [14]	PBM binding z-score [15]	PBM binding z-score [16]	PBM binding z-score [17]	PBM binding z-score [18]	PBM binding z-score [19]	PBM binding z-score [20]
TCTTGTTGATCAGCAGGTTAAGAAAGCTGGCCAA	0.582	0.423	-0.308	0.784	-0.493	0.727	-0.682	1.17	2.56	1.66	1.56	0.0637	-0.302	-0.327	-0.0408	0.332	-0.115	0.447	-0.41	0.288
CGAACGAGGGCATGAGTTGTTAGCAAATGCCGAT	0.401	0.0861	-0.503	0.156	-1.1	1.01	1.08	1.21	-0.27	0.425	3.23	2.05	-0.603	-0.6	-0.0331	0.251	-0.0972	0.245	-0.393	1.98
CAAACTAGGTCACCGCAAGGTCAAAGTCCGCATG	6.27	5.91	5.31	5.42	1.37	6.06	9.19	7.84	5.73	7.81	8.65	8.87	6.76	3.92	8.41	6.08	2.22	6.85	2.14	5
TCTTGCAGATCAAGCAGGTTAAGAAAGCCTGAGT	-0.529	0.00259	-0.304	0.157	-0.667	0.293	-0.508	0.302	1.76	1.14	0.549	-0.312	-0.516	-0.801	-0.945	0.199	-0.285	0.324	-1.11	-0.136
CCTCCTAGGTCAATGGTCAGCTAAAGCAGCTCGC	3.28	2.46	0.212	2.07	0.406	3.53	3.92	5.19	2.32	4.99	3.61	3.53	-0.066	0.119	2.06	1.28	-0.0378	1.98	0.584	3.77
CCTTACGGGTCACTCCAGGTTATAGCCTCGGAGT	4.87	7.57	1.87	5.01	0.105	4.56	3.61	3.83	1.17	2.46	2.45	3.8	-1.39	-0.526	1.18	4.66	0.0423	3.43	0.55	3.64
